Screening data from PubChem BioAssay.
Hits are enriched below; roughly 1.5% of the tested compounds scored in any of these assays.
EBV gp42 inh – Epstein-Barr virus gp42 inhibitors, primary screen, biochemical, uHTS, fluorescence polarization; Glycoprotein 42 (Epstein-Barr virus (strain AG876)), Q1HVG2; Fluorescence polarization binding assay, mP read-out; inhibition, % (tested at 21.74 µM); 220,000 tested, 0.42% active; in the data active means inhibition above about 50%
GLD-1 RNA inh – GLD-1/TGE RNA complex disruptors, primary screen, biochemical, fluorescence polarization | Female germline-specific tumor suppressor gld-1 (Caenorhabditis elegans), Q17339 | purified GLD-1 + fluorescein TGE RNA | inhibition, % at 5.96 µM | 320,000 tested, 0.44% active | AID 2280, 2010;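 active means percent inhibition above a per-plate cutoff, the plate mean of test compounds plus 3 SD, cut at about 30% in these data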;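 further: 0% = DMSO wells with GLD-1 and probe and 100% = wells lacking GLD-1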
Target sequence (Q17339 whole entry, looked up): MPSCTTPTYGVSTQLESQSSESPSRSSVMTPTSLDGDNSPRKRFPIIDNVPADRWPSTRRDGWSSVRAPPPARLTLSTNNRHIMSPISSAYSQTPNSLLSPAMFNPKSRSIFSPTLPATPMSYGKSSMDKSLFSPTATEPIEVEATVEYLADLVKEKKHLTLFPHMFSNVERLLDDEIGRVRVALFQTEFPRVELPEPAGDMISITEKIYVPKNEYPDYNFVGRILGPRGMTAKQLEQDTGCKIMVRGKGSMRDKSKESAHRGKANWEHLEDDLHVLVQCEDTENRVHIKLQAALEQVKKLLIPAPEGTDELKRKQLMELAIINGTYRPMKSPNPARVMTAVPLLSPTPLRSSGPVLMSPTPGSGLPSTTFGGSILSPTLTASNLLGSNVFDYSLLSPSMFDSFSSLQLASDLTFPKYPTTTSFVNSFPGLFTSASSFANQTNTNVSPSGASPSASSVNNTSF
Bcl-xL primary – inhibitors of human Bcl-xL, primary screen, biochemical, fluorescence polarization, HTS; inhibition, % at 10.9 µM; GST-Bcl-xL / FITC-Bim BH3 peptide fluorescence polarization; Bcl-2-like protein 1 (Homo sapiens), Q07817; 320,000 tested, 0.7% active;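 active means inhibition above the mean of all tested compounds plus 3 SD, cutoff set per campaign, cut at about 30% in these data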;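 further: 0% = DMSO wells and 100% = unlabeled Bim-BH3 peptide competitor; inhibitors lower millipolarization by displacing the labeled peptide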
Target sequence (Q07817 whole entry, looked up): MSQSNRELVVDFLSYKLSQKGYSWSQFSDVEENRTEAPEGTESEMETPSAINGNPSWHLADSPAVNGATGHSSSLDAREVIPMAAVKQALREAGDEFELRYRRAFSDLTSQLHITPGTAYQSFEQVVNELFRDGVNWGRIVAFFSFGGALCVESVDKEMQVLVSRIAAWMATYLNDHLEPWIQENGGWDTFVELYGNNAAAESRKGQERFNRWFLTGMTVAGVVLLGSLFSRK
MEX-5 binding – MEX-5 zinc finger RNA-binding disruptors – biochemical, C. elegans, fluorescence polarization, MLPCN library, primary screen; Zinc finger protein mex-5 (Caenorhabditis elegans), Q9XUB2; MEX-5/FITC-TCR2 RNA binding; hits give low values; activity score (negative = inhibition of binding), % at 10 µM; 300,000 tested, 0.38% active; AID 1832, 2009;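 active means inhibition past about -25% in most replicates, and total fluorescence under double the plate's negative control median, limit read from the data; inconclusive means replicates evenly split on the limit, or fluorescence at least double controls; inactive means too little inhibition in most replicates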;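 further: 0% = DMSO and -100% = 5 µM competing unlabeled TCR2 RNA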
eLon inh – inhibitors of E. coli Lon protease, primary screen, biochemical, fluorescence polarization; P0A9M0; purified E. coli Lon protease; inhibition, % at 7.94 µM; 360,000 tested, 0.42% active; AID 602123, 2011; in the data active means inhibition above about 13%, passing the limit was not always enough;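 further: 0% = enzyme with probe and DMSO and 100% = no enzyme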
MCL1-BIM inh – inhibitors of MCL1 binding to BIM-BH3, primary screen, biochemical, fluorescence polarization. Induced myeloid leukemia cell differentiation protein Mcl-1 (Homo sapiens), Q07820. GST-MCL1 / FITC-Bim-BH3 fluorescence polarization. inhibition, % at 10.9 µM. 320,000 tested, 0.68% active. AID 2057, 2009;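 active means inhibition above the mean inhibition of all tested compounds plus 3 SD, set per campaign, cut at about 40% in these data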;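 further: 0% = DMSO wells and 100% = unlabeled Bim-BH3 peptide control; higher means more loss of mP so more displacement of Bim peptide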
Active calls of the source: *; i = inactive; ? = inconclusive; nt = no result given.

SMILES	EBV gp42 inh	GLD-1 RNA inh	Bcl-xL primary	MEX-5 binding	eLon inh	MCL1-BIM inh
O=C(c1coc(=O)c(Br)c1)N1CCCc2ccccc21	nt	0.0	21.0	-27.3*	-1.7	27.3
COc1cc2c(cc1OC)C(NNC(=O)c1ccc(Br)o1)=NC(C)(C)C2	nt	-0.9	-3.4	-2.2	4.5	4.2
CCN1/C(=C2/SC(=S)N(NC(C)=O)C2=O)Sc2ccc(OC)cc21	nt	-27.3	0.8	-46.3*	-31.0	-6.7
CCC(=O)Nc1cc(C)c(NC(=O)CCc2ccccc2)cn1	24.4	36.8*	48.9*	-25.9*	-9.7	43.7*
CCn1c(O)c(C=Nc2ccccc2)sc1=S	-0.4	-15.5	-10.9	-3.3	nt	-11.8
CC1=C/C(=C(/c2cc(C)c(O)c(Br)c2)c2ccccc2S(=O)(=O)O)C=C(Br)C1=O	nt	19.3	41.3*	-21.4	19.9	42.9*
Cc1ccc(C)c(NC(=O)Nc2ccc3c(c2)OCO3)c1	nt	2.7	2.2	2.8	-8.0	1.0
O=C(COC(=O)C12CC3CC(CC(O)(C3)C1)C2)Nc1cccc(Br)c1	nt	nt	nt	nt	11.7	nt
C=CCn1cc(F)c(=O)n(CC=C)c1=O	-10.9	-2.8	0.3	0.3	-3.3	-6.5
CCOC(=O)C1=C(CC)OC(N)=C(C#N)C1c1ccc(OC)cc1OC (stereo not drawn)	8.8	5.5	6.0	-1.9	-3.9	7.9
COc1cc(C=C2C(=O)c3ccccc3C2=O)cc(OC)c1OC	95.4*	2.3	11.1	-54.1*	-8.7	4.1
COc1ccc(-c2nc(CS(=O)CC(=O)NCc3cccnc3)c(C)o2)cc1 (stereo not drawn)	135.5*	-1.3	5.0	-2.3	-10.6	8.9
COc1ccc(C2C=C(c3ccc(Cl)cc3)Nc3nc(NC(C)=O)nn32)cc1 (stereo not drawn)	106.3*	118.8*	138.9*	nt	nt	158.3*
O=[N+]([O-])c1ccc(-c2nc3ccc([N+](=O)[O-])cc3[nH]2)cc1	75.3*	-1.4	4.1	-1.7	-19.3	7.5
C=CCN1C(=O)/C(=C/c2ccc(N(C)C)cc2)S/C1=N\c1nnc(CC)s1	52.9*	nt	nt	-10.2	nt	nt
CN(CC(=O)Nc1ccc(Cl)c(C(F)(F)F)c1)C(=O)C1CC(=O)N(C2CCCC2)C1 (stereo not drawn)	nt	2.4	-11.6	nt	-12.9	-19.5
Cn1nnnc1SCC(=O)Nc1ccccc1N1CCCCC1	139.7*	-1.9	-3.2	1.0	-3.4	-4.9
O=C(NNC(=O)c1ccccc1[N+](=O)[O-])c1csc(N2CCOCC2)n1	nt	5.1	0.9	-41.8*	1.0	-0.9
COc1ccc(N=Cc2c(O)n(-c3cccc(C)n3)c(=O)c3ccccc23)c(OC)c1	-2.5	-40.9	-3.1	-68.6*	2.1	-10.6
CCN(CC)CCCC(C)Nc1c2ccc(Cl)cc2nc2ccc(OC)cc12 (stereo not drawn)	117.6*	nt	nt	nt	nt	nt
COC(=O)c1c[nH]c2c1-c1cc(C(=O)OCc3ccccc3)n(S(=O)(=O)c3ccc(C)cc3)c1C(=O)C2=O	nt	nt	nt	nt	7.0	nt
CN1C(=O)c2ccc(NC(=S)NC(=O)C(C)(C)C)cc2C1=O	-7.6	5.1	-1.3	1.7	-5.6	4.0
C=CCOC(=O)C(=O)/C=C/c1coc2ccccc2c1=O	-28.5	63.4*	51.5*	5.0	-10.9	46.5*
Cc1ccc[n+](-c2[nH]c(=O)sc2/C=N/N=C(\[O-])CCn2c3ccccc3c3ccccc32)c1	4.9	12.5	14.0	0.6	8.7	19.8
CCOc1ccccc1N(CC(=O)Nc1ccccc1C(=O)N1CCOCC1)S(C)(=O)=O	nt	-2.9	-3.0	1.2	-1.4	-7.0
SMILES	EBV gp42 inh	GLD-1 RNA inh	Bcl-xL primary	MEX-5 binding	eLon inh	MCL1-BIM inh
CCCOc1ccc(C(=O)CCC(=O)OCC(=O)Nc2cccc(S(N)(=O)=O)c2)cc1	nt	nt	nt	nt	-6.4	nt
CC(C)n1cc(/C=C/c2cc[n+](C)cc2)c2ccccc21	nt	nt	nt	?	-311.2	nt
CCSc1sccc1C1C(C#N)=C(N)N(c2cccnc2)C2=C1C(=O)CCC2 (stereo not drawn)	2.2	11.6	31.0*	-0.5	-8.4	31.3
COCCN(C(=O)c1ccc(C)o1)c1c(N)n(CC(C)C)c(=O)[nH]c1=O	nt	-4.1	2.4	nt	-6.9	-0.1
Nn1c(SCc2ccc(F)cc2)nnc1-c1ccncc1	-2.3	-0.5	-14.6	3.0	1.6	-9.3
Cc1cc2cc(CNC(=O)c3cc4ccccc4o3)ccc2n1C	4.6	39.5*	30.6*	-1.7	nt	32.3
Cc1ccccc1NN=Nc1nc2c([nH]1)c(=O)n(C)c(=O)n2C	-26.5	6.7	11.0	nt	9.7	11.1
NC(=S)n1[nH]c(-c2ccc([N+](=O)[O-])cc2)c(N=Nc2cccc(Cl)c2)c1=O	100.2*	nt	nt	-1.7	1.6	nt
O=C1c2cccc3cccc(c23)C(=O)C1(O)O	nt	6.4	11.0	-58.7*	5.2	2.6
O=C1CSC(=S)N1/N=C/c1cc(Br)c(O)c(Br)c1	nt	-64.9	-3.9	-32.8*	i	-43.1
Cc1ccc(C)c(N2CCN(C(=O)CN3C(=S)NC(C)(C)CC3C)CC2)c1 (stereo not drawn)	3.9	8.9	3.8	-0.5	5.2	6.8
NS(=O)(=O)c1ccc(NC(=O)CN2CCc3ccccc3C2)cc1	nt	2.7	4.4	2.7	-0.8	0.3
Cc1cc2ccccc2n1CCNC(=O)C1CCCC1	-6.1	17.2	27.3	nt	11.4	24.4
Cc1ccc2ccc(C3C(=O)c4ccccc4C3=O)nc2c1	nt	4.5	3.7	-40.5*	-13.7	1.8
Cc1cc(C(=O)N/N=C/c2ccc(-c3cccc(Cl)c3Cl)o2)n[nH]1	-66.0	-3.5	2.3	-38.1*	-0.8	0.9
Oc1c(Br)cc(Br)c(/C=N/n2c(-c3ccccc3)n[nH]c2=S)c1Br	nt	1.6	1.4	-37.4*	11.3	30.4
CC(=O)N1C(=O)c2cccc3cccc(c23)C(=O)N1C(C)=O	-17.4	-2.0	-3.5	0.4	nt	-3.2
COc1ccc(C(=O)NCc2ccc3c(c2)cc(C)n3C)cc1	-9.0	0.2	3.9	0.1	15.3*	4.4
C=C1c2cc(OC)ccc2NC(=O)N1CC	51.7*	-1.0	9.0	-2.4	-1.5	10.7
COc1ccc(-c2cc(C(=O)O)c3c(C)nn(-c4ccccn4)c3n2)cc1	-9.6	6.8	0.9	0.0	nt	-2.4
COc1ccc2nc3ccccc3nc2c1NC(=O)c1ccc(Cl)cc1Cl	24.9	13.1	3.9	-53.2*	-7.2	-8.9
O=C(NC(Cc1ccccc1)C(=O)Oc1ccc2c(C(F)(F)F)cc(=O)oc2c1)OCc1ccccc1 (stereo not drawn)	6.8	64.6*	41.5*	-0.2	73.7*	40.6*
